According to the supplement of paper PMC6805474:

How the values were obtained:
[1] = tested on: Schistosoma mansoni schistosomula (LE); experiment: XTT viability relative to DMSO control; higher = more viable (less active); conditions: 72 h; 10 µM
Protocol: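 XTT/PMS was then added for a further 24 h (72 h total) and A450 was read. % viability = (sample - heat-killed control)/(DMSO control - heat-killed control) x 100, from duplicate wells in two independent experiments.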

[2] = tested on: Schistosoma mansoni schistosomula (NMRI); experiment: phenotypic severity score (0-4); higher = more antischistosomal effect, active = 2 or more; conditions: 10 µM
[3] = tested on: Schistosoma mansoni schistosomula (Liberian); experiment: drug effect (1 - score/DMSO control score) (fraction); higher = more antischistosomal effect, active = 0.5 or more; extreme values may be limits of the assay; conditions: 10 µM
Method in brief: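 Schistosomula of the Liberian strain of Schistosoma mansoni were mechanically transformed from cercariae, pre-incubated for at least 12 h, and placed at 50 per well in flat-bottom 96-well plates with Medium 199 containing 5% FCS. Compounds were tested in duplicate at 10 µM at 37 °C and 5% CO2, alongside wells holding 0.1% DMSO. Parasites were scored visually at 10× after 24, 48 and 72 h on a quarter-point scale running from 3 (normal) to 0 (dead). Drug effect came from the mean test-well score relative to the mean DMSO-well score, with negative values set to zero and plates accepted only when the DMSO wells averaged at least 2.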
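For phenotypic severity score (0-4) in this document: visual microscopic scoring of shape, motility and density changes versus 0.5% DMSO solvent controls, one point per descriptor, degeneracy or death scored 4, mean of duplicate wells.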

| SMILES | XTT viability [1] [%] | phenotypic severity score ([2]; 24 h) | phenotypic severity score ([2]; 48 h) | phenotypic severity score ([2]; 72 h) | drug effect ([3]; 24 h) | drug effect ([3]; 48 h) | drug effect ([3]; 72 h) |
| --- | --- | --- | --- | --- | --- | --- | --- |
| COc1ccc(-c2onc(C(F)(F)F)c2-c2ccc(Cl)cc2)c(O)c1 | 0.0885 | 0 (inactive) | 0 (inactive) | 0 (inactive) | 0.15 (inactive) | 0.167 (inactive) | 0.188 (inactive) |
| CC(C)(C)OC(=O)N1CCN(c2cc(-c3ccc(Oc4ccccc4)cc3)n[nH]2)CC1 | 66.1 | 0 (inactive) | 0 (inactive) | 0 (inactive) | 0.0526 (inactive) | 0.167 (inactive) | 0.25 (inactive) |
| O=C1COCc2ccc(Br)cc2N1Cc1ccc(C(F)(F)F)cc1 | 99.5 | 0 (inactive) | 0 (inactive) | 0 (inactive) | 0.297 (inactive) | 0.389 (inactive) | 0.438 (inactive) |
| CC(Oc1ccccc1)C(=O)Nc1nc(-c2ccccn2)cs1 (stereo not given) | 59.4 | 2 (active) | 0 (inactive) | 4 (active) | 0.297 (inactive) | 0.5 (active) | 0.625 (active) |
| Cc1cc(NCCc2ccccc2)nc(NC(=N)Nc2ccc(Cl)cc2)n1 | 8.5 | 4 (active) | 4 (active) | 4 (active) | 1 (active) | 1 (active) | 1 (active) |
| CCCCOC(=O)Nc1cc2nc(C3CCCCC3)[nH]c2cc1N1CCCC1 | 132 | 3 (active) | 4 (active) | 4 (active) | 0.15 (inactive) | 0.389 (inactive) | 0.562 (active) |
| Brc1cncc(-c2cc(NCCCn3ccnc3)nc(-c3ccccc3)n2)c1 | 12.9 | 1 (inactive) | 4 (active) | 4 (active) | 0.273 (inactive) | 0.65 (active) | 0.673 (active) |
| c1ccc(Oc2ccc(-c3cc(C4CCOCC4)[nH]n3)cc2)cc1 | 98.4 | 0 (inactive) | 0 (inactive) | 0 (inactive) | 0.182 (inactive) | 0.35 (inactive) | 0.127 (inactive) |
| COc1ccc(Nc2ccccc2NC(=O)c2ccc(O)nc2)cc1 | 176 | 0 (inactive) | 0 (inactive) | 0 (inactive) | 0.182 (inactive) | 0.45 (inactive) | 0.4 (inactive) |
| CS(=O)(=O)N1CCC(CCn2nc(Cc3cccc4ccccc34)c3c(N)ncnc32)CC1 | 90.7 | 0 (inactive) | 0 (inactive) | 0 (inactive) | 0.273 (inactive) | 0.45 (inactive) | 0.509 (active) |
| O=C(Nc1ccccc1)c1ccc(-c2cc3ccncc3cc2OC2CCNCC2)s1 | -18.1 | 0 (inactive) | 0 (inactive) | 0 (inactive) | 0.15 (inactive) | 0.459 (inactive) | 0.455 (inactive) |
| COc1ccc(C2=NCCN2)cc1-c1cn(-c2cccc(C3=NCCN3)c2)nn1 | 85.9 | 0 (inactive) | 0 (inactive) | 0 (inactive) | 0.1 (inactive) | 0.111 (inactive) | 0.25 (inactive) |
| FC(F)(F)c1cc(NCCc2ccccc2)nc(-c2ccccn2)n1 | 58.7 | 1 (inactive) | 2 (active) | 4 (active) | 0.05 (inactive) | 0.514 (active) | 0.394 (inactive) |
| CN(C)CCNC(=O)N1CCCN(c2ncnc3cc(-c4ccccc4)sc23)CC1 | 106 | 0 (inactive) | 0 (inactive) | 0 (inactive) | < 0 (inactive) | 0.2 (inactive) | 0.556 (active) |
| CN(C(=O)c1cc2c(-c3cncnc3)cccc2[nH]1)c1ccccc1 | 102 | 0 (inactive) | 0 (inactive) | 0 (inactive) | 0.189 (inactive) | 0.278 (inactive) | 0.375 (inactive) |
| CC(C)(C)n1nc(Cc2cccc3ccccc23)c2c(N)ncnc21 | 85.5 | 0 (inactive) | 0 (inactive) | 0 (inactive) | 0.15 (inactive) | 0.222 (inactive) | 0.625 (active) |
| Cc1cc(C)c2cc(C(=O)NC3CCCCCCC3)[nH]c2c1 | 124 | 0 (inactive) | 1 (inactive) | 0 (inactive) | 0.316 (inactive) | 0.333 (inactive) | 0.438 (inactive) |
| CNC(=O)c1nn(C)c2c1C(C)(C)Cc1cnc(Nc3ccc(N4CCN(C)CC4)cc3)nc1-2 | 157 | 3 (active) | 4 (active) | 4 (active) | 0.364 (inactive) | 0.8 (active) | 0.891 (active) |
| CN1CCN(S(=O)(=O)c2ccc(-c3ccc4c(Nc5ncc(Cl)cn5)ccnc4c3)cc2)CC1 | 32.4 | 2 (active) | 4 (active) | 4 (active) | 0.6 (active) | 0.611 (active) | 0.625 (active) |
| Cc1cc(NC(=O)c2ccc(Oc3ccc(Cl)cc3O)o2)no1 | 99.6 | 0 (inactive) | 0 (inactive) | 0 (inactive) | 0.1 (inactive) | < 0 (inactive) | 0.111 (inactive) |
